The values that follow come from PubChem BioAssay (Tox21).

Several values for one entry are separate records, joined by “and”; a condition that tells them apart may be missing. Equal entries are not always repeated. Records with an inconclusive call do not appear. Where a call stands in place of a potency, no number is given. Unmarked numbers belong to inactive results. Activity calls are given as the source filed them. Calls follow the shape of the dose curve; as a rule, active = well fitted activation curve with a large enough effect in the repeat runs; inconclusive = weak or mixed curves; inactive = no such curve, though single readings can be large or run the other way.
Potency is read from the fitted curve at half-maximal effect.

The target in the test is Nuclear receptor subfamily 1 group I member 3 (Homo sapiens) (UniProt Q14994). The test is described as follows: qHTS assay to identify small molecule agonists of the constitutive androstane receptor (CAR) signaling pathway (AID 1224839). Also: nearly all actives have a fitted effect of over 15% in size. The following applies: HepG2 hCAR CYP2B6-luciferase, agonist mode, 24 h; series mostly up to 92.4 µM; activation: at the top concentration. The essentials: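 HepG2 cells stably expressing hCAR and a CYP2B6-2.2kb luciferase reporter were treated with compounds at 15 concentrations plus 0.75 uM PK11195 (final) for 24 h at 37 C; luminescence was read after ONE-Glo addition.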
Chain of Nuclear receptor subfamily 1 group I member 3 (Homo sapiens) (Q14994 whole entry, looked up): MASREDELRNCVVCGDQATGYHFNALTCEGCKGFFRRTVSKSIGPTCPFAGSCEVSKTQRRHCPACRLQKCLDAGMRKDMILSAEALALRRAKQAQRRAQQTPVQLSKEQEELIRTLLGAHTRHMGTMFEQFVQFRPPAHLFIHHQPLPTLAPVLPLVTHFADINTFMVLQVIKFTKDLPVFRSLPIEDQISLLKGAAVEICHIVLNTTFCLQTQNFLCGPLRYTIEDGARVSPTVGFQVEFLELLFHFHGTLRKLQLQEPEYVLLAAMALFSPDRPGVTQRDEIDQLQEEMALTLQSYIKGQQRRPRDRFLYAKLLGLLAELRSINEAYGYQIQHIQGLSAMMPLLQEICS
A general note: qHTS replaces the single test concentration by a dilution series.
With `O=C(Nc1ccc([N+](=O)[O-])cc1Cl)c1cc(Cl)ccc1O`, the Potency was 1.54 µM (active) and 820 nM (active). On to `COC(=O)CCC(=O)OC`, for which the Potency entry is “inactive”.

Turning to `O=CCc1ccccc1`, the Potency result was “inactive”.

Regarding `CC(C)OC=O`, the Potency entry is “inactive”. For the compound `O=C(O)c1ccccc1Nc1cccc(C(F)(F)F)c1`, the Potency entry was “inactive”.

In the case of `c1cc(N(CC2CO2)CC2CO2)ccc1OCC1CO1` (stereo not given), the Potency entry was “inactive”. Still for that read-out and setting: for `CCC(C)(O)CCCC(C)C` (stereo not given) the value was “inactive”; for `Cc1c(C(N)=O)cc([N+](=O)[O-])cc1[N+](=O)[O-]`, “inactive”. As to `O=C(COc1ccc(Cl)cc1)N1CCN(Cc2ccc3c(c2)OCO3)CC1`, the “activation” value is 2.83% [at 42.5 µM]. Consider `Cc1cccc([N+](=O)[O-])c1C`, for which the Potency result is “inactive”. The same measure, in the same setting: the result for `O=CCCCC=O` reads “inactive”; that for `CCCCCCCCCC(=O)OC`, “inactive”; that for `CCCc1c(OCCCCc2nn[nH]n2)ccc(C(C)=O)c1O`, “inactive”. Turning to `C=C(C)C1CC=C(C)CC1` (stereo not given), the Potency entry was “inactive”. Consider `Oc1ccc(O)cc1`, for which the Potency was 30.5 µM (active) and 34.4 µM (active). Turning to `COc1ccc(C(=O)CC(=O)c2ccc(C(C)(C)C)cc2)cc1`, the “activation” value was 4.07% [at 42.5 µM]. For `c1ccc2c(c1)c1cccc3ccc4cccc2c4c31`, the Potency is 13.6 µM (active) and 27.3 µM (active). In the case of `C[C@]12CCC(=O)C=C1CC[C@@H]1[C@@H]2C(=O)C[C@@]2(C)[C@H]1CC[C@]2(O)C(=O)CO`, the Potency entry is “inactive”.

As to `OC1CCCCCCCCCCC1`, the Potency entry is “inactive”. Regarding `CC(=O)C1(C)CC2=C(CCCC2(C)C)CC1C` (stereo not given), the Potency entry was “inactive”. With `C=CC(C)(CCC=C(C)C)OC(C)=O` (stereo not given), the Potency result is “inactive”. Same read-out and setting: the result for `CC(=O)c1ccccn1` reads “inactive”; that for `COC(C)COC(C)COC(C)CO` (stereo not given), “inactive”.

In the case of `COc1ccc(OC)c(C(O)CNC(=O)CN)c1` (stereo not given), the Potency result was “inactive”.

`CC(=O)CC/C=C(\C)CCC=C(C)C`: the Potency result was “inactive”.
